Active and inactive are the calls of the source.
Columns and labels:
[1] = small molecules captured by biotinylated probe aFSTL3 – biochemical, small-molecule microarray, fluorescence 635/667, stem cell growth factor project, primary screen (AID 1064); settings: higher = more signal;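 note: measures binding of the biotinylated anti-FSTL3 antibody to printed compounds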
[2] = binders from COS7 lysate, DM2A8 probe, primary screen, torsin A project, cell lysate, small-molecule microarray, fluorescence 635/667 (AID 1065); settings: higher = more signal, COS7 lysate expressing mutant human TOR1A
[3] = small molecules captured by biotinylated probe aFGF2 – biochemical, small-molecule microarray, fluorescence 635/667, stem cell growth factor project, primary screen (AID 1067); settings: higher = more signal;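 note: measures binding of biotinylated aFGF2 protein to printed compounds on slides; z-score merges feature fluorescence and signal-to-noise across triplicate slides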
[4] = small molecules captured by biotinylated probe aFGF10 – biochemical, small-molecule microarray, fluorescence 635/667, stem cell growth factor project, primary screen (AID 1071); settings: higher = more signal;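 note: score merges 667 nm spot intensity and signal to noise from triplicate slides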
[5] = target: Neurogenic locus notch homolog protein 2 (Homo sapiens) (UniProt Q04721); assay: small molecules binding Notch2 protein – biochemical, small-molecule microarray, 635 nm fluorescence, stem cell growth factors, primary screen (AID 1073); settings: higher = more signal
Chain of Neurogenic locus notch homolog protein 2 (Homo sapiens) (Q04721 whole entry, looked up, canonical isoform): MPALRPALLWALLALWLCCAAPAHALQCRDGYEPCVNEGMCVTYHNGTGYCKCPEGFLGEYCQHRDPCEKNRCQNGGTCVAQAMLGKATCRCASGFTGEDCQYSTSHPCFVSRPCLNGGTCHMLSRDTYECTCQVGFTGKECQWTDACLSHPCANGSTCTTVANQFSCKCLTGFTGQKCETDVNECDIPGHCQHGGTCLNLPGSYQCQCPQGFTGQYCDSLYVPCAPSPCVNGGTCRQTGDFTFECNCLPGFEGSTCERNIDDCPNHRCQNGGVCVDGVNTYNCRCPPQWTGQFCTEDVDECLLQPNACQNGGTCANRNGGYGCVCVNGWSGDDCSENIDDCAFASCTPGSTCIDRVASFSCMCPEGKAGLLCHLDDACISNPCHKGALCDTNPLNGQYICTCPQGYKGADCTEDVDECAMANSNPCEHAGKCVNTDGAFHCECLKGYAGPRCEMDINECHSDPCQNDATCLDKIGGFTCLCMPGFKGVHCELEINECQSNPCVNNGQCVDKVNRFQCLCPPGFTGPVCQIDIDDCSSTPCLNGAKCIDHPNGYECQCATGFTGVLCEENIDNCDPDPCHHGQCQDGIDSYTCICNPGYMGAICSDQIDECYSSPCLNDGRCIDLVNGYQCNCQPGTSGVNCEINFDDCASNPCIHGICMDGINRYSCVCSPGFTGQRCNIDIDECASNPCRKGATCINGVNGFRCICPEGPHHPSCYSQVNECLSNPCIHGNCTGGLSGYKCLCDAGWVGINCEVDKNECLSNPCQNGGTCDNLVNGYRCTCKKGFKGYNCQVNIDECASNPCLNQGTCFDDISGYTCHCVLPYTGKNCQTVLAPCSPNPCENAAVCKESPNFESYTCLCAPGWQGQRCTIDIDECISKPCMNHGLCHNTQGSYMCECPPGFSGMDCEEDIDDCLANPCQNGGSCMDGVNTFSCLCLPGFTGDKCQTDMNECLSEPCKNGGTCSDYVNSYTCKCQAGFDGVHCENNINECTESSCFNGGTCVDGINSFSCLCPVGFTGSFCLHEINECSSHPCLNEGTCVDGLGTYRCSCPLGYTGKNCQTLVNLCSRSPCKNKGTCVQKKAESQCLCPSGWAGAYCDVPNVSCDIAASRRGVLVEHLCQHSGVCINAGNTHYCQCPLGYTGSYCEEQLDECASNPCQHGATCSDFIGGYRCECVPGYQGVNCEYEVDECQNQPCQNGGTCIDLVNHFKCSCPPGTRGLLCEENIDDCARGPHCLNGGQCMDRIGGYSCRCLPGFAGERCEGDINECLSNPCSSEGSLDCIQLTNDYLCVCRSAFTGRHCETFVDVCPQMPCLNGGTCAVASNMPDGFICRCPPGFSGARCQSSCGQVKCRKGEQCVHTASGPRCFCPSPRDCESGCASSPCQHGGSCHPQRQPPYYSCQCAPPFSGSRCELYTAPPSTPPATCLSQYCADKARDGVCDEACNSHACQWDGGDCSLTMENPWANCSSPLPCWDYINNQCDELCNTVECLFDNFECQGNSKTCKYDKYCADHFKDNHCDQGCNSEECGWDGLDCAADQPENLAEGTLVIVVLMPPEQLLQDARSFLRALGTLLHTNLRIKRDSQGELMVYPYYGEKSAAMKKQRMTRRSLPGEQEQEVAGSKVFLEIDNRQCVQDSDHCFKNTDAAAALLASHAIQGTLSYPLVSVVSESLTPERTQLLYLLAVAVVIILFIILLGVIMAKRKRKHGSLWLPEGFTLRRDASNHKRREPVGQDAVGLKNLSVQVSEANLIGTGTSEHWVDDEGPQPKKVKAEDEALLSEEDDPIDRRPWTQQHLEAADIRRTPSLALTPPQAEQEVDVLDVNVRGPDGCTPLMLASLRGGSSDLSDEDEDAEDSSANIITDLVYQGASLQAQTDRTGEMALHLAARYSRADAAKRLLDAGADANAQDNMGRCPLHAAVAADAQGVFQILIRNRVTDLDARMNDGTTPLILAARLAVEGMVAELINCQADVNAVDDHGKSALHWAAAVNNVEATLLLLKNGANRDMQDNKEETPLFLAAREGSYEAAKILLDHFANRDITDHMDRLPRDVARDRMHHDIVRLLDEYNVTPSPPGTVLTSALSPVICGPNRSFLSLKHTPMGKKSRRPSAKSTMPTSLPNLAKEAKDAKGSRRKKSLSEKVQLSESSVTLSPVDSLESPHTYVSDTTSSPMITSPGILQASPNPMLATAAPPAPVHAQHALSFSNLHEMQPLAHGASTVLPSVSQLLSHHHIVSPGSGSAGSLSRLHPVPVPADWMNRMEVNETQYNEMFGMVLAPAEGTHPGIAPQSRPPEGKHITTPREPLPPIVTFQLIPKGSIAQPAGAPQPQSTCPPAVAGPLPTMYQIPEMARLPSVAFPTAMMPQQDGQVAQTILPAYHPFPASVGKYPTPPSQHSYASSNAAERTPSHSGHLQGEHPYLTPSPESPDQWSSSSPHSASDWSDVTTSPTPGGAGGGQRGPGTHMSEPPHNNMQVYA

[6] = target: Pro-neuregulin-1, membrane-bound isoform (Homo sapiens) (UniProt Q02297); assay: small molecules binding neuregulin-1 protein – biochemical, small-molecule microarray, fluorescence 635/667, psychiatric disease protein project, primary screen (AID 1075); settings: NRG1 binding, 635 nm fluorescence, higher = more signal;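 note: score combines 667 nm spot fluorescence with signal to noise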
Chain of Pro-neuregulin-1, membrane-bound isoform (Homo sapiens) (Q02297 whole entry, looked up, the tested form may be a part, canonical isoform): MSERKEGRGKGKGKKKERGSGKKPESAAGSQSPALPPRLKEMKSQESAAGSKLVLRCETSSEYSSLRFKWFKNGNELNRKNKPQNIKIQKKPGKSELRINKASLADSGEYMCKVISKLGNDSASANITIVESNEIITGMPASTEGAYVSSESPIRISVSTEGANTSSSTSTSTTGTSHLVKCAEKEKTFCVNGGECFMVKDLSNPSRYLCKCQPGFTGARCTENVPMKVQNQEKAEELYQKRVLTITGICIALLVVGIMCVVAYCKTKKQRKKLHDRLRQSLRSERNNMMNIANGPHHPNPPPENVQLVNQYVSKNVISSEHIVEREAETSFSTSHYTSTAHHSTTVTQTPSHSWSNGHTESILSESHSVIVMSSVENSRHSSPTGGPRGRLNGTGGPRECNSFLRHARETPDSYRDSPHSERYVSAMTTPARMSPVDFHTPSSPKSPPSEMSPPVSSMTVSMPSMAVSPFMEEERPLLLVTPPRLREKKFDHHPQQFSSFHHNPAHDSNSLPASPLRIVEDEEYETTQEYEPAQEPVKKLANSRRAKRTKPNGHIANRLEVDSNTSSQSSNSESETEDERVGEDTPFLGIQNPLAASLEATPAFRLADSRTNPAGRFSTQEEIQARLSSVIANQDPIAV

[7] = tested on: Neuregulin-1 EGF-like domain; assay: small molecules binding NRG1 EGF domain – biochemical, small-molecule microarray, 635 nm fluorescence, primary screen (AID 1081); settings: higher = more signal;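 note: binding of the protein to compounds printed on small-molecule microarray slides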
[8] = FRG1 expression reporter modulators in myotubes – cell-based, C2C12 myotubes, firefly/Renilla luciferase, luminescence, FRG1 inhibition for FSHD, primary screen (AID 1084); settings: FRG1 promoter luciferase, higher = more signal, called active from +8 up or from −8 down
[9] = small molecules captured by biotinylated probe aFST – biochemical, small-molecule microarray, fluorescence 635/667, stem cell growth factor project, primary screen (AID 1086); settings: higher = more signal;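 note: score merges 667 nm fluorescence with signal-to-noise of each printed compound spot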
[10] = binders of probe aHhip on microarray, primary screen, stem cell growth factor project, biochemical, small-molecule microarray, fluorescence 635/667 (AID 1087); settings: higher = more signal;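 note: score merges spot fluorescence at 667nm with spot signal to noise ratio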
[11] = tested on: PRMT1 (protein arginine N-methyltransferase 1); assay: small molecules binding arginine methyltransferase PRMT1 – biochemical, small-molecule microarray, 635 nm fluorescence, primary screen (AID 1088); settings: higher = more signal;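 note: binding of Prmt1 protein to compounds spotted on small-molecule microarray slides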
[12] = growth effects on S. cerevisiae YJM789 – YJM789 clinical isolate, OD600, 24 h, basal, primary screen (AID 1089); settings: higher = more signal, called active from +8 up or from −8 down;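 note: growth of clinical yeast isolate S. cerevisiae YJM 789 seeded 1000 cells per well; test concentration not given here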
[13] = S. pombe growth modifiers, basal conditions – strain 972, OD600, 24 h, no modulator, primary screen (AID 1090);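 note: basal condition with compound alone and no growth modifier present; test concentration not given here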; settings: S. pombe 972 growth, higher = more signal, called active from +8 up or from −8 down
[14] = budding yeast growth modifiers under rapamycin – strain BY4716, OD600, 96 h, primary screen (AID 1091); note: test concentration not given here; settings: S. cerevisiae BY4716 + rapamycin, higher = more signal, called active from +8 up or from −8 down
[15] = target: Torsin-1A-interacting protein 2 (Homo sapiens) (UniProt Q8NFQ8); assay: small molecules binding lysate-expressed LULL1 – cell lysate, human LULL1 lysate, 635/667 nm fluorescence, primary screen (AID 1092); settings: small-molecule microarray, hLULL1 lysate binding, 635 nm fluorescence; higher = more signal;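 note: probe is lysate of COS7 cells overexpressing human LULL1; score merges per-feature 667 nm fluorescence with signal-to-noise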
Chain of Torsin-1A-interacting protein 2 (Homo sapiens) (Q8NFQ8 whole entry, looked up): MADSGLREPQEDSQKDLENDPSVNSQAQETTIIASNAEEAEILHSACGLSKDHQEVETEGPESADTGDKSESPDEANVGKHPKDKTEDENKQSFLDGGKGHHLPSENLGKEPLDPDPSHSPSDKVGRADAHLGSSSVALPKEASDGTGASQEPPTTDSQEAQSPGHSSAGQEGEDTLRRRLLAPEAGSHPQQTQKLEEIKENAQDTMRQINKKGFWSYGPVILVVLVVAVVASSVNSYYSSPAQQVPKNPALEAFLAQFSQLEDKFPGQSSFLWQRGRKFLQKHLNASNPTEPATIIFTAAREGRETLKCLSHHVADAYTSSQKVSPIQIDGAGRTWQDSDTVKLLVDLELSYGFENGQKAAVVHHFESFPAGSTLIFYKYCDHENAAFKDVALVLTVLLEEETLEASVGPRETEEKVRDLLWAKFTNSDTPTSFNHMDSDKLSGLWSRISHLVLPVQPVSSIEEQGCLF

[16] = optical density change of DRC41 E. coli – strain DRC41, OD650, 24 h, E. coli filamentation project, primary screen (AID 1093);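 note: MC1000 strain lacking acrAB efflux and sulA so SOS filamentation is blocked; test concentration not given here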; settings: E. coli DRC41 growth, higher = more signal, called active from +8 up or from −8 down
[17] = probe aLefty2 binding to arrayed compounds – biochemical, biotinylated probe, 635/667 nm fluorescence, primary screen (AID 1094); settings: small-molecule microarray, higher = more signal;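 note: score merges spot fluorescence near 667 nm with spot signal-to-noise ratio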
[18] = tested on: Noggin (protein binding on small-molecule microarray); assay: small molecules binding Noggin protein – biochemical, 635/667 nm fluorescence, primary screen (AID 1095); settings: 635 nm fluorescence, higher = more signal;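 note: score merges 667 nm feature fluorescence with signal to noise over triplicate slides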
[19] = target: Neurogenic locus notch homolog protein 3 (Homo sapiens) (UniProt Q9UM47); assay: small molecules binding NOTCH3 protein – biochemical, 635/667 nm fluorescence, primary screen (AID 1096); settings: small-molecule microarray, 635 nm fluorescence, higher = more signal
[20] = probe aEGFR binding to arrayed compounds – biochemical, biotinylated probe, 635/667 nm fluorescence, primary screen (AID 1097); settings: small-molecule microarray, higher = more signal;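 note: probe is a biotinylated anti-EGFR antibody binding compounds printed on slides; score combines fluorescence near 667 nm and signal to noise of each spot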

Compound	composite z-score [1]	composite z-score [2]	composite z-score [3]	composite z-score [4]	composite z-score [5]	composite z-score [6]	composite z-score [7]	z-score [8]	composite z-score [9]	composite z-score [10]	composite z-score [11]	z-score [12]	z-score [13]	z-score [14]	composite z-score [15]	z-score [16]	composite z-score [17]	composite z-score [18]	composite z-score [19]	composite z-score [20]
[N-]=[N+]=Nc1ccccc1[C@@H]1OC(c2ccc(OCCCO)cc2)=N[C@]1(CCS(=O)(=O)c1ccccc1)C(=O)O	0.0639	0.459	0.079	0.839	1.57	1.53	0.862	3.39 (inactive)	0.912	0.151	1.56	1.57 (inactive)	-3.97 (inactive)	-1.63 (inactive)	3.39	0.777 (inactive)	-0.013	0.61	1.01	0.172
COCCOC(=O)N1C(=O)[C@@]2(c3cc(C#CCC(C(=O)OC)C(=O)OC)ccc31)[C@H](c1ccccc1OCCO)N1[C@H](c3ccccc3)[C@H](c3ccccc3)OC(=O)[C@H]1[C@@H]2C(=O)Nc1nc2ccccc2s1	-0.144	1.2	-0.0335	1.19	1.2	1.37	1.06	0.0053 (inactive)	0.417	0.417	1.5	-1.03 (inactive)	-0.573 (inactive)	1.95 (inactive)	2.22	4.28 (inactive)	0.0416	1.05	1.05	0.0632
C[C@H]1C2[C@H](Cc3ccccc3)NC(=O)[C@]23C(=O)N[C@H](Cc2ccccc2)C(=O)N[C@H](Cc2ccccc2)C(=O)NC/C=C/CCC/C=C/C3[C@@H]2O[C@]12C (stereo not given in full)	-0.367	0.881	-0.174	0.309	-0.163	0.365	1.21	4.86 (inactive)	0.22	0.154	0.786	0.524 (inactive)	-1.84 (inactive)	0.254 (inactive)	2.17	1.35 (inactive)	-0.241	1.58	0.62	-0.152
C=C(COC)/C(=C/C[C@H](OC(C)=O)c1ccccc1OCCO)c1cnc2ccccc2c1	-0.419	-0.288	-0.0366	1.08	1.33	1.19	1.13	-0.267 (inactive)	0.101	0.142	0.826	-0.837 (inactive)	0.14 (inactive)	1.29 (inactive)	1.76	0.223 (inactive)	-0.171	0.556	0.76	0.436
O=c1cccc(-c2ccccc2)o1	-0.0048	-0.313	-0.0996	0.062	0.197	-0.356	0.811	2.03 (inactive)	-0.0103	0.113	-0.159	-1.42 (inactive)	-3.79 (inactive)	-0.482 (inactive)	-0.568	-0.528 (inactive)	-0.18	-0.124	-0.435	-0.136
O=c1cccc(-c2ccc3ccccc3c2)o1	0.636	-0.0452	0.114	-0.183	-0.383	-0.288	-0.602	7.42 (inactive)	0.389	-0.0022	-0.387	-11.9 (active)	-15 (active)	-3.02 (inactive)	-0.0751	1.82 (inactive)	0.0673	-0.0993	-0.349	-0.138
CCOC1=C2C(c3ccc(C)cc3)N(S(=O)(=O)c3ccc(C)cc3)CC2n2c(=O)n(-c3ccccc3)c(=O)n2C1 (stereo not given)	-0.19	0.475	0.0876	0.94	1.55	1.13	0.0031	-3.93 (inactive)	0.701	-0.26	1.41	-0.281 (inactive)	0.401 (inactive)	1.73 (inactive)	2.89	-0.278 (inactive)	0.152	0.351	1.08	0.0201
C=CCCN(CC#C[C@H]1Oc2ccccc2S(=O)(=O)N2CCC[C@@H]12)S(=O)(=O)c1ccc(C)cc1	-0.141	-0.0385	-0.0717	0.61	-0.271	0.353	0.476	-4.31 (inactive)	0.0279	0.0373	0.514	1.15 (inactive)	-1.7 (inactive)	0.965 (inactive)	0.974	-1.59 (inactive)	-0.139	0.264	0.18	-0.145
CC(C)NC(=O)[C@@H]1c2ccccc2C(=O)N(C2CCCCC2)[C@H]1c1ccc(CO)cc1	0.0605	0.562	0.0703	0.74	0.851	1.15	1	0.492 (inactive)	0.333	-0.216	0.4	-0.455 (inactive)	0.0765 (inactive)	0.13 (inactive)	1.48	0.0495 (inactive)	0.25	-0.123	0.108	0.262
COCCCNC(=O)[C@@]1(C)c2ccccc2C(=O)N(Cc2ccccc2)[C@H]1c1ccc(CO)cc1	0.235	0.0748	-0.173	-0.979	-1.19	1.88	1.5	-1.24 (inactive)	-0.353	-0.147	1.46	-0.21 (inactive)	-1.31 (inactive)	-0.0048 (inactive)	3.43	-0.336 (inactive)	-0.11	-0.694	0.0118	-0.168
CC(C)[Si]1(C(C)C)O[C@@H](c2ccccc2)c2cc(-c3ccc(-c4ccc(Cl)c(Cl)c4)o3)nc(CCc3ccccc3)c21	0.662	-0.56	-0.16	-0.641	-0.868	-0.345	-0.314	0.838 (inactive)	-0.363	0.269	0.324	0.149 (inactive)	-2.2 (inactive)	3.08 (inactive)	0.883	-0.823 (inactive)	-0.126	-1.37	-1.78	-0.248
C=CC[C@]1(C(=O)O)N=C(c2ccc(OCCCO)cc2)O[C@H]1c1ccccc1CN=[N+]=[N-]	0.736	-0.43	-0.144	-0.638	-0.129	0.743	0.467	2.22 (inactive)	0.182	-0.275	-0.697	0.442 (inactive)	0.263 (inactive)	0.602 (inactive)	1.55	0.143 (inactive)	-0.135	-0.383	-0.522	-0.0239
O=P(NCC1(CC2(c3ccccc3)CO2)CC1)(c1ccccc1)c1ccccc1 (stereo not given)	0.565	-0.856	0.218	0.315	-0.401	1.06	0.619	-1.59 (inactive)	-0.0087	0.275	-0.878	-0.468 (inactive)	1.08 (inactive)	0.236 (inactive)	3.14	0.31 (inactive)	-0.132	-1.44	-1.19	-0.207
CCOC(=O)N1C(c2ccc(OCCCO)cc2)=NC(C(=O)OC)N1C(=O)OCC (stereo not given)	-0.243	0.0754	0.0794	0.683	1.17	1.39	1.14	1.37 (inactive)	0.424	-0.347	1.54	-0.925 (inactive)	-0.265 (inactive)	-1.32 (inactive)	3.21	1.2 (inactive)	0.174	1.42	1.09	-0.0325
C=CCN1C(=O)[C@@]2(O[C@@H](CCO)[C@H]([Si](C)(C)c3ccc(OC)cc3)[C@H]2C)c2cc(NC(C)=O)ccc21	-0.412	0.299	-0.0887	1.19	1.07	0.864	1.2	-0.174 (inactive)	0.55	0.294	1.15	0.0173 (inactive)	-1.67 (inactive)	-0.741 (inactive)	1.96	-0.203 (inactive)	-0.0231	1.23	0.725	0.118
COC(=O)[C@@]1(Cc2ccc(F)cc2)[C@H]2c3cc(C(=O)N(C)C)n(Cc4ccccn4)c3C[C@H]2CN1C(=O)c1ccccc1	0.449	0.55	0.25	0.658	1.65	1.42	1.38	3.37 (inactive)	1.55	1.49	0.837	-0.602 (inactive)	-0.306 (inactive)	-0.545 (inactive)	3.7	-0.0591 (inactive)	-0.153	0.321	1.01	0.533
CN1C(=O)C2C=CC(C(O)c3ccc(Br)cc3)N(Nc3ccccc3)C2C1=O (stereo not given)	0.607	1.46	-0.0747	-0.287	-0.468	0.648	0.728	0.665 (inactive)	-0.118	-0.0346	-0.897	0.947 (inactive)	-0.0449 (inactive)	0.878 (inactive)	1.27	-0.54 (inactive)	0.296	-1.48	-1.17	-0.0594
C=CCN1Cc2ccccc2C[C@@]2(COC(c3ccc(OCCCO)cc3)=N2)C1=O	1.12	0.391	-0.0159	0.0999	1.19	1.05	1.31	-3.79 (inactive)	0.703	0.0749	1.5	-0.915 (inactive)	-4.77 (inactive)	0.817 (inactive)	2.3	1.42 (inactive)	0.247	0.34	0.454	0.052
C=C(C(=O)CC[C@@H](OC(=O)c1cccnc1)c1ccc(OCCO)cc1)C(C)C	-0.408	-0.294	-0.113	1.27	-0.121	0.739	1.06	-2.68 (inactive)	0.128	-0.0994	1.57	-24.3 (active)	-20.5 (active)	-4.75 (inactive)	0.111	-0.808 (inactive)	-0.209	1.58	0.344	-0.0972
O=C1C2C=CC(C(O)C3CC=CCC3)N(n3cnnc3)C2C(=O)N1Cc1ccccc1 (stereo not given)	0.61	0.43	-0.158	-1.03	-1.23	0.998	0.518	0.37 (inactive)	-0.354	0.12	1.07	-0.504 (inactive)	0.196 (inactive)	0.0633 (inactive)	1.09	-1.09 (inactive)	-0.223	-1.05	-0.686	-0.314
